A number with no mark means an inactive call. Activity calls are given as the source filed them. The call rests on the fitted dose curve; in most records, active means well fitted curve in the direction sought with a large enough effect in the repeat runs; inconclusive means weak or mixed curves; inactive means flat fitted curve, though single readings scatter.
Assay: qHTS assay to test for compound auto fluorescence at 590 nm (red) in HEK293 cell free culture (AID 720683)
Settings: cell-free medium autofluorescence, Ex540/Em590 red; series mostly up to 91.3 µM; fluorescence, % of fluorescent control: at the top concentration
Source text: U.S. Tox21 Program National Center for Advancing Translational Sciences [NCATS] NIH Chemical Genomics Center [NCGC] U.S. Environmental Protection Agency [EPA] National Institutes of Environmental Health Sciences [NIEHS] National Toxicology Program [NTP] U.S. Food and Drug Administration [FDA] Tox21 Assay Overview: Compound auto fluorescence often interferes with screening of the compound library against various biological targets and signaling pathways. Some of these compounds may have fluorophoric properties. Such properties may interfere with the assay outputs resulting in false positives and/or negatives. To decrease such complications and ensure the compound activities are relevant in terms of biological response, the Tox21 10K compound library was screened for auto fluorescence. From the fluorophores used as reporter signals in our screening assays, the auto fluorescence equivalencies of compounds against three fluorophores have been evaluated: Triamterene, Fluorescein and Rose Bengal sodium for blue, green and red fluorescence, respectively. The fluorescence intensities were measured using Excitation/Emission wavelengths at 405/460nm, 485/535nm and 540/590nm for blue, green and red labels, respectively. This assay includes the red fluorescence data.
Tox21 Assay Protocol Summary: 5 uL of culture medium (DMEM containing 10% FBS) per well was dispensed into black wall/clear bottom 1536-well plates using a Multidrop Combi Dispenser (ThermoFisher Scientific, Waltham, MA). After 23 nL compound or DMSO vehicle was transferred into assay plate by a pintool work station (Kalypsys, San Diego, CA), fluorescence intensities in the assay plates were measured by an Envision (PerkinElmer, Shelton, CT) plate reader using three labels for measuring blue, green and red fluorescence at […] 460, 535 and 590nm respectively.
For `Cc1cc(=O)oc2cc(O)cc(O)c12`, the “fluorescence, % of fluorescent control” value was 0.0006%.
With `C#C[C@]1(O)CC[C@H]2[C@@H]3[C@H](C)CC4=C(CCC(=O)C4)[C@H]3CC[C@@]21C` the “fluorescence, % of fluorescent control” value was 0.0054% [at 46 µM].
In the case of `O=C1CCCCCCCCCCCCCCCO1`, the “fluorescence, % of fluorescent control” value is reported as 0.488%.
With `COc1cccc2c1C(=O)c1c(O)c3c(c(O)c1C2=O)C[C@@](O)(C(C)=O)C[C@@H]3O[C@H]1C[C@H](N)[C@H](O)[C@H](C)O1` the “fluorescence, % of fluorescent control” value was 9.44% [at 46 µM].
For `CCCCOC(=O)CC`, the “fluorescence, % of fluorescent control” value was 0.0742%.
For `O=S(=O)(O)c1ccc(Nc2nc(Nc3ccc(/C=C/c4ccc(Nc5nc(Nc6ccc(S(=O)(=O)O)cc6)nc(N(CCO)CCO)n5)cc4S(=O)(=O)O)c(S(=O)(=O)O)c3)nc(N(CCO)CCO)n2)cc1`, the “fluorescence, % of fluorescent control” value was -0.0346%.
With `O=C(O)c1cccc(C(F)(F)F)c1` the “fluorescence, % of fluorescent control” value was -0.513%.
For `CCN(CC)c1ccc2c(-c3ccc(S(=O)(=O)O)cc3S(=O)(=O)[O-])c3ccc(=[N+](CC)CC)cc-3oc2c1`, the Potency was 794 nM [fluorescent] (active).
For `CCCCN(CCCC)CC(O)c1cc(Cl)cc2c1-c1ccc(Cl)cc1/C2=C/c1ccc(Cl)cc1` (stereo not given), the “fluorescence, % of fluorescent control” value was -0.629% [at 46 µM].
In the case of `O=C1NC(=O)[C@@H]2CC=CC[C@H]12`, the “fluorescence, % of fluorescent control” value is reported as -0.115%.
For `Nc1ccc(Oc2ccc(Cl)cc2)cc1`, the “fluorescence, % of fluorescent control” value was -0.15%.
For `CCCCCCCCCCCCCC[N+](C)(C)Cc1ccccc1`, the Potency was “inactive”.
In the case of `O=c1oc2cc(O)ccc2c2oc3cc(O)ccc3c12`, the “fluorescence, % of fluorescent control” value is reported as 0.148%.
For `COCCOc1cc2cc(C(=O)NC3CCN(C(C)C)CC3)n(CC(=O)Nc3ccc(Cl)cn3)c2cn1`, the “fluorescence, % of fluorescent control” value was 0.16%.
For `O=C1C(c2[nH]c3ccc(S(=O)(=O)O)cc3c2O)=Nc2ccc(S(=O)(=O)O)cc21`, the Potency was “inactive”.
In the case of `Cc1cc(-n2nc3ccc(Cl)cc3n2)c(O)c(C(C)(C)C)c1`, the “fluorescence, % of fluorescent control” value is reported as 0.0827% [at 46 µM].
For `Cc1ccc(C(C)C)cc2c(C)ccc1-2`, the “fluorescence, % of fluorescent control” value was -0.0012% [at 46 µM].
For `CCC(=O)C(=O)CC`, the “fluorescence, % of fluorescent control” value was -0.315% [at 95.7 µM].
For `CCN(CCN)c1cccc(C)c1`, the Potency was “inactive”.
For `OC[C@H]1O[C@H](O[C@H]2O[C@H](CO)[C@@H](O)[C@H](O)[C@H]2O)[C@H](O)[C@@H](O)[C@@H]1O`, the “fluorescence, % of fluorescent control” value was -0.177%.
For `CC(C)(C)NSc1nc2ccccc2s1`, the “fluorescence, % of fluorescent control” value was -0.0746% [at 95.7 µM].
For `O=C1c2ccccc2C(=O)N1SC1CCCCC1`, the Potency was “inactive”.
In the case of `Clc1sc(Cl)c(Cl)c1Cl`, the “fluorescence, % of fluorescent control” value is reported as -0.593%.
For `O=C(O)CCN(C1(C(=O)NO)CCCC1)S(=O)(=O)c1ccc(Oc2ccc(F)cc2)cc1`, the “fluorescence, % of fluorescent control” value was 0.178%.
In the case of `CC1(C)CC(O)CC(C)(C)N1`, the “fluorescence, % of fluorescent control” value is reported as -0.204% [at 95.7 µM].
With `O=C1CCc2cc(OCCCCc3nnnn3C3CCCCC3)ccc2N1` the “fluorescence, % of fluorescent control” value was -0.0955% [at 46 µM].
With `Cc1cccc(C(=O)O)c1O` the “fluorescence, % of fluorescent control” value was -0.357% [at 46 µM].
In the case of `CCOC(=O)c1ccc(C2CCC(NC[C@H](O)COc3ccc(O)c(NS(C)(=O)=O)c3)CC2)cc1` (stereo not given in full), the “fluorescence, % of fluorescent control” value is reported as 0.102%.
In the case of `Cc1nc2n(c(=O)c1CCN1CCC(c3noc4cc(F)ccc34)CC1)CCCC2`, the “fluorescence, % of fluorescent control” value is reported as 0.0372% [at 46 µM].
In the case of `Cc1c2ccccc2c(C)c2c1ccc1ccccc12`, the Potency is reported as “inactive”.
In the case of `CC(=O)OCC=C(C)C`, the “fluorescence, % of fluorescent control” value is reported as 0.0228%.
With `Cl[Si](Cl)(c1ccccc1)c1ccccc1` the “fluorescence, % of fluorescent control” value was -0.0562% [at 95.7 µM].
For `CCCCCCCCCCCCOCCOCCOCCOCCOCCOCCOCCOCCOCCO`, the “fluorescence, % of fluorescent control” value was 0.346% [at 46 µM].
For `CCOC(=O)NNc1ccc(N(CC)CC(C)O)nn1` (stereo not given), the “fluorescence, % of fluorescent control” value was 0.201% [at 46 µM].
With `CCCCCC/C=C\CCCCCCCC(=O)O` the “fluorescence, % of fluorescent control” value was -0.0784%.
For `CCCCCCCCCCCCCC[N+](C)(C)C`, the Potency was “inactive”.
For `CN(C)Cc1ccccc1O`, the “fluorescence, % of fluorescent control” value was 0.343%.
With `O=C(Nc1ccc2c(O)c(N=Nc3ccc(N=Nc4ccc(S(=O)(=O)O)cc4)cc3)c(S(=O)(=O)O)cc2c1)c1ccccc1` the “fluorescence, % of fluorescent control” value was -0.326%.
For `O=C(O)O`, the fluorescence, % of fluorescent control was -0.0236% [at 3.72 µM].
With `O=c1[nH]c(=O)n([C@H]2C[C@H](O)[C@@H](CO)O2)cc1F` the “fluorescence, % of fluorescent control” value was -0.0066% [at 46 µM].

Source: PubChem BioAssay (Tox21)
On the % scale 0 is the no-effect control and ±100 the full control effect; potency means the concentration at half of the fitted maximal effect; tags describe the fitted curve by direction and shape or compound fluorescence and quenching.
